eIF4H FP inh: inhibitors of RNA binding by human eIF4H | Q15056 | eIF4H fluorescence polarization binding assay | inhibition, % at 35 µM | 290,000 compounds, 0.94% hits | AID 2012;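 further: calls also rest on retests at 20 µM and on dose response follow-up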
eIF4E 4G PPI: inhibitors of eIF4E and eIF4G interaction in translation initiation; P63073+Q04637; TR-FRET eIF4E-eIF4GI(517-606) binding, 2 h; inhibition, % at 21.7 µM; 220,000 compounds, 0.37% hits; AID 782;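 active means inhibition above about 30%, limit read from the data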;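 further: 0% = full FRET control wells and 100% = background wells lacking eIF4GI fragment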
MLLE-PAM2 inh: inhibitors of microRNA-mediated deadenylation, human PABP1 MLLE binding; inhibition, % at 20 µM; 360,000 compounds, 0.36% hits; AID 588489; GST-MLLE / FITC-PAM2 fluorescence polarization; in the data active means inhibition above about 35%, passing the limit was not always enough;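 further: plate controls were DMSO wells with GST-MLLE for no effect and wells lacking GST-MLLE protein for full effect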
Target sequence (P11940 whole entry, looked up): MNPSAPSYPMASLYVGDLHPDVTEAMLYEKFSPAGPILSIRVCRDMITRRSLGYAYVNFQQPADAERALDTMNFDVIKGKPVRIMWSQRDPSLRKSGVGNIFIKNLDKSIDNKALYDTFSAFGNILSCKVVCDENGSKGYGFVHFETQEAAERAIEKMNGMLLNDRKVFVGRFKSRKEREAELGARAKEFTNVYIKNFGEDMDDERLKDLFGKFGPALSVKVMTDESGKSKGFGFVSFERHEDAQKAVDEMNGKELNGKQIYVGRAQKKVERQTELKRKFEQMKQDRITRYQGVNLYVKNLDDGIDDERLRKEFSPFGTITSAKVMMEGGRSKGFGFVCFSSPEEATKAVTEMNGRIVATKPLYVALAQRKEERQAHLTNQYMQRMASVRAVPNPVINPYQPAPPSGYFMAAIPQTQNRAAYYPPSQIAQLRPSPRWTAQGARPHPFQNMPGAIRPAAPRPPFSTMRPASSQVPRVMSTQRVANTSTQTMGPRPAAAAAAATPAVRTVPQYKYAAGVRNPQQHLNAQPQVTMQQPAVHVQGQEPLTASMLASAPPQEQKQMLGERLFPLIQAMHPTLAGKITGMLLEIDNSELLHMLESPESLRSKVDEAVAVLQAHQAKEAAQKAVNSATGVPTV
PERK inhibitor: inhibitors of human PERK kinase. 220,000 compounds, 0.17% hits. CHO PERK-DD fusion, SEAP luminescence translation reporter. inhibition, % at 5.6 µM. Q9NZJ5;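 active means inhibition above the mean inhibition of all tested compounds plus 3 SD, set separately per screening campaign, cut at about 2.9% in these data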;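 further: PERK kinase domain activated by AP20187 dimerizer at 100 nM; 0% = DMSO with dimerizer and 100% = rapamycin at 8.4 µM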
PABP polyA inh: PABP-poly(A) binding inhibition; 290,000 compounds, 1% hits; calls only at 35 µM; AID 2014; PABP-poly(A) RNA binding, fluorescence polarization; P11940;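 further: calls also rest on retests at 20 µM and on dose response follow-up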
* marks the source's active call; other numbers are inactive results; i = inactive; ? = inconclusive; . = no result given; + = active, no number; [ ] = dose if it differs, or a comment. Shown are actives, neighbours in structure and some others; about 1.6% of the full set was active somewhere. Unless noted, how the calls were made is not given here.

SMILES | eIF4H FP inh | eIF4E 4G PPI | MLLE-PAM2 inh | PERK inhibitor | PABP polyA inh
Cc1ccc(C(c2cc(Cl)c3cccnc3c2O)N2CCN(C)CC2)cc1 (centres undefined) | 30 | . | 48* | . | i
CCOC(=O)c1c(C)oc2c1c(C=NCc1ccccn1)c(O)c1ccccc12 | 121* | -1 | 5 | -1 | +
COc1cc(/C=N/NC(=O)c2ccccn2)cc2c1OCO2 | ? | 0 | -10 | 1 | +
COc1ccc(-c2nc(CSCC(=O)NC3CCCC3)c(C)o2)cc1OC | -7 | . | 14 | . | i
S=c1[nH]c2ccccc2n2c(=S)[nH]nc12 | 3 | . | 41* | . | i
Cc1cc(C(=O)NCc2ccc(C(=O)O)o2)c(C)o1 | 74 | 3 | 6 | 1 | +
COC(=O)c1ccc(C(=O)OC)c(NC(=S)N2CCC(C(N)=O)CC2)c1 | 7 | 1 | 7 | 1 | i
COc1cc(-c2nc(S(=O)(=O)c3ccc(Cl)cc3)c(N3CCOCC3)o2)cc(OC)c1OC | -3 | -4 | 2 | -1 | i
O=C(O)CN1C(=O)/C(=C\c2cc([N+](=O)[O-])ccc2OCc2ccccc2Cl)SC1=S | 45* | . | 23 | . | +
Cc1cc(N2C(=O)C3C4CC(c5ccccc5)C(C4)C3C2=O)no1 (centres undefined) | 7 | 1 | 1 | 1 | i
COc1cccc(NC(=O)CCC(=O)Nc2cccc(OC)c2)c1 | 0 | 9 | 16 | 0 | i
CCCCC1OC23CCCCC2C(C#N)(C(=N)O3)C1(C#N)C#N (centres undefined) | ? | 13 | 48* | 0 | ?
COc1cc2cc3c(N)c(C(=O)Nc4sc(C)c(C)c4C#N)sc3nc2cc1OC | 89* | -5 | -33 | 0 | +
CCOC(=O)C(C)On1c(-c2ccccc2)nc2ccc([N+](=O)[O-])cc21 (centres undefined) | -3 | 13 | 15 | -1 | i
O=C(Nc1cccnc1)c1cc2c(ccc3ccccc32)o1 | -16 | 76* | -1 | -1 | i
Oc1ccc(/C=N/NC(=S)Nc2cccnc2)cc1O | 68 | -1 | 40* | 1 | +
COc1ccc(NC(=O)COC(=O)c2c3c(nc4ccccc24)CCCC3)cc1 | 2 | 1 | 6 | -1 | i
CC(C)c1ccc(O)c(NC(=S)NC(=O)CCc2ccccc2)c1 | 12 | -1 | 43* | 0 | i
Cc1ccc(C2(C)NC(=O)N(CC(=O)Nc3cc(S(=O)(=O)N4CCOCC4)ccc3OC(C)C)C2=O)cc1 (centres undefined) | . | . | -2 | . | .
O=C(CN1CCOCC1)Nc1ncc(Br)cc1Br | 3 | -3 | 10 | 3.2* | i
COc1ccc2c(=O)c3c(=O)n(Cc4ccco4)c(-c4ccco4)nc3oc2c1 | 86* | 1 | 8 | 1 | +
CS(=O)(=O)Nc1nc2n(n1)C(c1ccccc1)C=C(c1ccc(Br)cc1)N2 (centres undefined) | 76* | -1 | 147 | 2 | +
O=C(O)c1cccc(NC(=O)c2ccc3c(c2)C(=O)N(Cc2ccco2)C3=O)c1 | 62* | -2 | 6 | 1 | i
O=C(N/N=C/c1ccc([N+](=O)[O-])o1)c1cc(-c2ccc(-c3ccccc3)cc2)nc2ccccc12 | 58 | 7 | -10 | 1 | i
Cc1cc(C)c(-c2c(O)c3cccnc3n(C)c2=O)c(C)c1 | . | . | -2 | . | .
SMILES | eIF4H FP inh | eIF4E 4G PPI | MLLE-PAM2 inh | PERK inhibitor | PABP polyA inh
CCCCCc1c2c(cc(O)c1C(=O)O)OC(=O)c1cc(C(=O)CCCC)c(OC)cc1O2 | . | . | 2 | . | .
O=C(CC1Sc2ncnn2C1=O)Nc1ccc(Cl)cc1 (centres undefined) | -1 | 1 | . | 2 | i
Oc1ccc(/C=N/Nc2nn3cnnc3c3ccccc23)cc1 | 6 | 98* | -11 | 0 | i
N=c1c(S(=O)(=O)c2ccc(Cl)cc2)cc2c(=O)n3ccccc3nc2n1C1CCCC1 | 30 | . | 27 | . | i
O=C1C2C3C=CC(C3)C2C(=O)N1CCN1CCN(Cc2ccc([N+](=O)[O-])cc2)CC1 (centres undefined) | -2 | 4 | -4 | 0 | i
COC(=O)[C@@]1(Cc2ccc(OC)cc2)[C@@H]2[C@@H](CC(=O)[C@H]2CC(=O)C(=O)N(C)C)CN1C(=O)c1ccccc1 | 28 | -1 | -2 | 0 | i
COC(=O)c1ccc(C(=O)OC)c(NC(=O)CSCc2ccc(Cl)cc2)c1 | -12 | -11 | 0 | 1 | i
O=C(O)c1ccc(COc2ccccc2/C=C2\NC(=O)N(Cc3ccc(F)cc3)C2=O)cc1 | -2 | 3 | -4 | 0 | i
CCN1C(=O)/C(=C\c2ccc3c(c2)OCO3)C(C(=O)OC)=C1C | -8 | 1 | -2 | 0 | i
CCN1C=C(Cc2cccs2)C2=C(C1)C(c1cccs1)C(C#N)=C(N)O2 (centres undefined) | 93* | 5 | -21 | -1 | +
C/C(=N\NC(=O)CSc1nnc(C)s1)c1ccc(Cl)cc1 | -7 | 3 | 27 | 0 | i
NCCCC[C@@H](C(=O)N1CCNCC1)n1cc(CN)nn1 | . | . | -6 | . | .
COc1ccc(NC(=O)COc2ccccc2C)cc1S(=O)(=O)N1CCCCC1 | . | . | -14 | . | .
CC(NS(=O)(=O)c1ccc2c(c1)C(C)(C)C(=O)N2C)c1ccccc1 (centres undefined) | 3 | . | -12 | . | i
O=C(N/N=C/c1cc(Br)c(O)c(Br)c1O)c1ccc2c(c1)OCCO2 | 54* | . | -25 | . | i
O=C(O)CCSc1nnc(SCC(=O)NCC(F)(F)F)s1 | 4 | 56* | -21 | 0 | i
CC(C)=C(NC(=O)c1ccccc1Br)C(=O)NCCc1nc2ccccc2[nH]1 | 112* | 4 | -14 | 0 | +
O=C(Nc1ccc2nc(-c3ccco3)c(-c3ccco3)nc2c1)N1CCCCCC1 | 86 | 28 | . | 0 | i
CC(C)(CS(=O)(=O)[O-])NC(=O)CC[N+](C)(C)CCO | 88* | -16 | 1 | 2 | +
c1ccc(CCOn2ccnc2)cc1 | -4 | . | 7 | . | i
O=C(O)c1ccc(NC(=O)C(c2ccccc2)c2ccccc2)cc1 | 2 | . | 6 | . | i
Cc1nonc1NC(=O)CSc1nc2ccccc2o1 | 83* | . | 2 | . | +
O=C(CSc1nnc(-c2ccco2)o1)c1ccc[nH]1 | 83* | 13 | -2 | 0 | i
CC(C)N(CC(O)COc1ccc(CC(N)=O)cc1)CC(O)COc1ccc(CC(N)=O)cc1 (centres undefined) | 2 | . | -11 | . | i
COC(=O)CCC(=O)OC1(C)C(=O)C=C2C=C(C3CC3)N(Cc3ccco3)C=C2C1=O (centres undefined) | 88* | 2 | 30 | . | +
CC1(C)Cc2c(sc3[nH]c(=S)n(Cc4ccco4)c(=O)c23)CO1 | 31 | -2 | 9 | 1 | i
COc1ccccc1C(=O)NCCn1ccc2ccccc21 | -10 | 1 | 43* | -1 | i
COc1ccc(C2=NNC(c3cc(Cl)cc4c3OCOC4)C2)c(O)c1 (centres undefined) | 52* | -2 | . | 0 | i
COc1cc(OC)c([N+](=O)[O-])cc1/C=N/NC(=O)c1ccncc1 | 59* | 1 | 22 | 1 | +
